From PubChem BioAssay AID588334 (Broad Institute, 2011)
The whole screen tested about 300,000 compounds, of which about 2,300 (0.77%) were called active. Many of the other results were omitted from the sample, so actives are more common in it than they were. Unmarked numbers belong to inactive results.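 The calls were made as follows: active = mean activation of at least 80% with every replicate also reaching 80%; inconclusive = mean reaches 80% but some replicate falls short; inactive = the rest.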

Assay: activators of MITF-driven TRPM1 promoter reporter, primary screen, cell-based, SK-MEL-5, luciferase, single point (AID 588334);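 also: 0% = neutral control wells and 100% = parthenolide positive control wells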
Settings: SK-MEL-5 TRPM1-promoter luciferase, 24 h; at 12.5 µM; active compounds read high; % of positive control, neutral wells = 0

Row | Structure (SMILES) | activation
1 | COc1cccc(NCCC(=O)c2cccc([N+](=O)[O-])c2)c1 | 85.6% (active)
2 | COC(=O)[C@@H]1CCCN1C(=O)c1cc(COc2cccc3cccnc23)on1 | -6.69%
3 | O=c1c2ccccc2c(-c2ccc(F)cc2)nn1-c1ccc(C(F)(F)F)cc1 | -11.9%
4 | O=C1c2ccccc2C(=O)N1CCCCCCN1C(=O)c2ccccc2C1=O | -10.4%
5 | Cc1ccc(N/C=C/C(=O)c2ccccc2)cc1C | -1.56%
6 | CCCCNC(=O)C(C)N(CCN(C)C)C(=O)CCCCCN1C(=O)NC(c2ccc(Cl)cc2)C(C(=O)OCc2ccccc2)=C1C (stereo unspecified) | -93.7%
7 | CC(C)n1cnc2c(NCc3ccccc3)cc(OCC3CCN(C)CC3)cc21 | -31%
8 | COc1ccc(S(=O)(=O)N(C)C)cc1NC(=O)CSc1ncccn1 | 0.656%
9 | O=C(NCc1cccnc1)C(=O)Nc1nc(-c2ccccc2)cs1 | 54.4%
10 | O=C(Nc1ccc(N2CCCC2=O)cc1)c1cncc(Br)c1 | 114% (active)
11 | O=C(NCCC1=CCCCC1)c1ccc(-n2cncn2)cc1 | 83.6% (active)
12 | Cc1nnsc1C(=O)N/N=C/c1cccc(C(F)(F)F)c1 | 15.6%
13 | CC(C)COC(=O)c1ccc(NC(=O)C2C3C=CC(C3)C2C(=O)O)cc1 (stereo unspecified) | 105% (active)
14 | CCCCN(C(=O)c1cccc(N2C(=O)c3ccccc3C2=O)c1)c1c(N)n(CCCC)c(=O)[nH]c1=O | -1.35%
15 | CCC(=O)c1cc(F)ccc1OCC(=O)Nc1ccc2c(c1)OCCO2 | 22.6%
16 | CCN(CC)CCCC(C)n1c2nc(=O)[nH]c(=O)c-2nc2cc(Cl)ccc21 (stereo unspecified) | -84%
17 | Cc1ccc(S(=O)(=O)N2CCN(C(=O)CN3C(=O)NC(C)(c4ccc(Cl)cc4)C3=O)CC2)c(C)c1 (stereo unspecified) | 3.72%
18 | Cn1c(SCc2c(F)cccc2Cl)nnc1-c1cnccn1 | 90.4% (active)
19 | O=C(CN1CCN(c2ccccn2)CC1)N1CCc2ccccc21 | 19.8%

Row | Structure (SMILES) | activation
20 | COc1cccc(C(=O)CC(=O)C(=O)Nc2ccc([N+](=O)[O-])cc2C)c1 | 0.189%
21 | Cc1ccc(C(=O)CNc2ccc(F)cc2)cc1 | -0.394%
22 | O=C(CCc1ccccc1)Nc1cccc(-c2nnc(-c3ccco3)o2)c1 | 10.8%
23 | O=C(c1ccc(CSc2ccccc2)cc1)N1CCCCCC1 | 61.5%
24 | Nc1cc(=O)n(Cc2ccccc2)c(=O)n1Cc1ccccc1 | -2.74%
25 | CCN(CC)S(=O)(=O)c1ccc(C)c(NC(=O)COc2ccc(Br)cc2Cl)c1 | -17.2%
26 | COc1ccc(-c2cc3ncccc3cn2)cc1 | 72%
27 | CS(=O)(=O)N1CCc2cc(C(=O)Nc3ccccc3Br)ccc21 | 85.3% (active)
28 | Nc1c(C(=O)Nc2ccc3c(c2)OCCO3)nnn1Cc1ccccc1 | 81.1% (active)
29 | Cc1ccccc1OCC(=O)Nc1ccc(S(=O)(=O)N2CCOCC2)cc1 | -5.13%
30 | CCOC(=O)c1ccc(NC(=O)CNC(=O)c2ccco2)cc1 | 7.02%
31 | O=C(Cc1nc2ccccc2[nH]c1=O)c1ccc(Cl)cc1 | 50.8%
32 | COc1cc(C(=O)CCc2ccc3c(c2)OCO3)cc(OC)c1OC | -4.27%
33 | O=C(CSc1nnc(-c2ccco2)n1-c1ccccc1)NCCc1ccccc1 | -10.2%
34 | COc1cc(OC)c(C(=O)NNC(=O)c2ccccc2-n2cccc2)cc1OC | 7.14%
35 | COCCOC(=O)c1[nH]c2c(c1C)C(=O)CC(c1ccc(OC)cc1)C2 (stereo unspecified) | 8.85%
36 | CC(C)=CCc1ccc(O)c(=O)cc1C(C)C | -70.3%
37 | C=CCn1c(SCn2nnc3ccccc3c2=O)nnc1-c1ccc(Cl)cc1 | -11%
38 | Cc1ccc(NC(=S)Nc2ncccc2C)c(C)c1 | 92.2% (active)

Row | Structure (SMILES) | activation
39 | CC[C@@H](C)[C@@H]1CN([C@@H](C)CN2CCC[C@H]2CN2C(N)=NC[C@H]2C(C)C)C(=N)N1CCc1ccc(Cl)c(Cl)c1 | 5.32%
40 | COc1ccc(N=C(C)c2sc3ccccc3c2O)cc1 | 123% (active)
41 | COCCNC(=O)Cn1cc(C(=O)c2cccs2)c2ccccc21 | 7.95%
42 | CS(=O)(=O)N1CCN(c2cccc(Cl)n2)CC1 | -7.99%
43 | CC(=O)Nc1ccc(-c2csc(NC(=O)Nc3ccccc3)n2)cc1 | -48.4%
44 | O=C(Nc1nc(-c2cccnc2)cs1)c1ccccc1F | 72.7%
45 | Cc1cc(C(=O)N/N=C\C(Br)=C\c2ccccc2)c(C)o1 | 15.4%
46 | Fc1ccc2cnc(-c3ccccc3)cc2c1 | 63.9%
47 | O=C(N[C@H]1C/C=C\C(c2cccc(F)c2)N(Cc2ccccc2)C(=O)C1)OCC1c2ccccc2-c2ccccc21 (stereo partly specified) | 20.8%
48 | NN=C(NN=Cc1ccccc1)c1ccccc1 | 35.2%
49 | CC(C)c1ccc(C=NNc2ccc([N+](=O)[O-])cn2)cc1 | 16.4%
50 | CN(c1ccc(C(=O)NCCC2=CCCCC2)cc1)S(C)(=O)=O | 45.6%
51 | Cc1ccc2cc(/C=N/Nc3ccc(C(=O)O)cc3)c(Cl)nc2c1 | 99.2% (active)
52 | CN(C)S(=O)(=O)c1ccc2oc(SCC(=O)Nc3ccccc3F)nc2c1 | 114% (active)
53 | c1cnc(Nc2nc(-c3ccc4ccccc4c3)cs2)nc1 | 103% (active)
54 | CSc1ncnc2c1ncn2CC(=O)C1CCC2C3CCC4=CC(=O)CCC4(C)C3CCC12C (stereo unspecified) | -44.7%
55 | CN(CCc1ccccc1)C(=O)c1cccc(NC(=O)Cc2cccc(NC(=O)C3CCCN(C(=O)C4CCC4)C3)c2)c1 (stereo unspecified) | -9.62%
56 | COc1ccc(/C=C2/CCCc3ccccc3C2=O)cc1 | 39.3%
